According to the supplement of paper PMC7866885, “A novel bicyclic 2,4-diaminopyrimidine inhibitor of Streptococcus suis dihydrofolate reductase” (PeerJ, 2021):
± gives the standard deviation.

What was measured:
Streptococcus suis HE06 = experiment: percent growth relative to DMSO control; higher = less growth inhibition; details: 10 µM; incubation time 18 h
Description: (§1)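 CLSI broth microdilution: 5x10^4 CFU of Streptococcus suis (strain P1/7 or HE06) incubated with 10 µM Pathogen Box compound in cation-adjusted Mueller Hinton broth, 37 °C, 5% CO2, 18 h. Growth read as OD600 and expressed as percent of the DMSO-treated control (100%); mean ± SD of three independent experiments.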

Streptococcus suis P1/7 = experiment: as above; details: 10 µM; incubation time 18 h
Description: as §1

Compound | percent growth (Streptococcus suis HE06) [%] | percent growth (Streptococcus suis P1/7) [%]
CC1(C)Cc2c(c(N3CCOCC3)nc3snc(Br)c23)CO1 | 94.1 ± 2 | 82.2 ± 20
CC(C)(C)n1nc(-c2ccccc2)c2c(N)ncnc21 | 79.7 ± 12 | 84.5 ± 20
c1ccc(Oc2ccc(-c3cc(N4CCNCC4)[nH]n3)cc2)cc1 | 106 ± 35 | 67.6 ± 28
Cc1cccnc1NC(=O)c1cccc(OCc2c(C)noc2C)c1 | 81.4 ± 11 | 96.3 ± 39
CNC1C(OC2C(OC3C(O)C(O)C(NC(=N)N)C(O)C3NC(=N)N)OC(C)C2(O)C=O)OC(CO)C(O)C1O (stereo not drawn) | 99.9 ± 10 | 86.1 ± 18
CC(=O)NCC1CN(c2ccc(-c3ccc(CO)cc3)c(F)c2)C(=O)O1 (stereo not drawn) | 0 | 0.214 ± 0.37
COc1cc(C2=NCCN2)cc2cc(-c3ccc(C4=NCCN4)cc3)oc12 | 106 ± 34 | 83.2 ± 17
CC[C@H](CO)NCCN[C@H](CC)CO | 88.7 ± 6.4 | 77 ± 21
N#Cc1ccc(-c2cnc(N)c(-c3ccc(C(N)=O)cc3)n2)cc1 | 114 ± 46 | 73.1 ± 4.3
N#Cc1ccc(-c2ccc(OCC(N)=O)cc2)cc1 | 91.4 ± 11 | 94.4 ± 35
COc1cc(NC(C)CCCN)c2ncccc2c1 (stereo not drawn) | 90.6 ± 4 | 127 ± 60
O=C1[C@@H](Oc2ccccc2)[C@@H](c2ccc(Cl)cc2)N1CCn1cnc2c(NCc3ccccc3)ncnc21 | 94.9 ± 4.6 | 112 ± 21
Cc1ccc(NC(=O)c2nc[nH]c2C(=O)Nc2nc3ccccc3[nH]2)c(C)c1 | 47.8 ± 38 | 1.93 ± 0.44
Cc1cccc(Cn2ccc(NC(=O)c3ccc4c(c3)OCO4)n2)c1 | 75.3 ± 22 | 102 ± 23
COc1cccc(-n2nnnc2S(=O)(=O)Cc2ccccc2)c1 | 33.8 ± 19 | 64.7 ± 47
O=C(NCc1ccoc1)N1CCN(Cc2ccc3c(c2)OCO3)CC1 | 94 ± 5.7 | 78.3 ± 6.3
CC1=Nc2ccc(Cl)cc2C(O)(c2ccc(C)cc2)N1CCN1CCCCC1 (stereo not drawn) | 98.9 ± 32 | 91 ± 28
COc1ccc(N(CCc2cccc(C)n2)C(C)=O)cc1 | 112 ± 54 | 62.6 ± 12
Oc1c(I)cc(I)c2cccnc12 | 0.688 ± 0.61 | -0.0569 ± 0.099
Cc1nn(C)cc1C(C)Nc1nncc(-c2ccc(C(F)(F)F)cc2)n1 (stereo not drawn) | 116 ± 20 | 103 ± 32
O=C(NC1CC1)c1ccc(CSCc2ccccc2Cl)o1 | 83.2 ± 21 | 65.8 ± 24
c1ccc(-c2[nH]c3ccccc3c2C(c2ccccn2)N2CCCC2)cc1 (stereo not drawn) | 88.5 ± 4.3 | 108 ± 23
COc1cncc(-c2cncc(N3CCN(c4ccncc4)CC3)n2)c1 | 87.2 ± 26 | 64.3 ± 15
O=C(Nc1c(O)cccc1-c1nc2c(C(=O)O)cccc2o1)c1cc(-c2ccccc2)on1 | 61.5 ± 26 | 11.1 ± 6.9
Nc1ncc(-c2ccc(C(F)(F)F)nc2)cc1-c1ccc(C(F)(F)F)nc1 | 98.8 ± 13 | 101 ± 35
CC(C)(C)c1cc(C(=O)N2CCN(c3nccnc3C#N)CC2)n(Cc2ccccc2)n1 | 93.1 ± 32 | 91.6 ± 34
O=C(Nc1nnc(-c2ccc(Cl)cc2)o1)c1cccc(C(F)(F)F)c1 | 0 | 2.91 ± 3.9
COc1cc(CN2CCC3(C=Cc4ccccc43)CC2)cc2c1OCO2 | 82 ± 16 | 83.9 ± 5.5
O=C(Nc1cccc(-c2ccc(NCCCN3CCCC3)nc2)c1)c1ccccc1 | 96.7 ± 23 | 72.5 ± 24
